# Results as given in PubChem BioAssay (NCI).
# This is part of a sample that, as a whole, favours compounds with a hit. Of some 83,000 tested, about 20% had one in any assay.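 The test compound was applied at a single concentration to cells in 96-well plates for 48 hours, and percent growth was recorded.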 A number with no mark means an inactive call. Active and inactive are the calls of the source. The calls were made as follows: active = growth percent below 10; inactive = the rest.
# Tested on: HL-60(TB) leukemia
# Experiment: NCI-60 one-dose screen, 48 h (100 = growth as untreated, 0 = no growth, -100 = all killed)
# Conditions: 10 µM unless noted
row,Structure (SMILES),growth
1,CNCCCC12CCC(c3ccccc31)c1ccccc12,71%
2,COc1cc2cc(C(=O)Nc3ccccc3)c(N)nc2cc1OC,-42.1% (active)
3,Cc1ccc(-c2cc3c(cc2O)C2CCCCC2(N2CCOCC2)O3)cc1 (configuration not stated),96.1%
4,Nc1n[nH]c2cccc(C#Cc3cccc(C(=O)Nc4cccc(C(F)(F)F)c4)c3)c12,30.4%
5,COc1ccc(C2=C/C(=C\c3ccc(Cl)cc3)C(=O)N2/N=C/c2ccc(Cl)cc2)cc1,102%
6,CC[C@H](CC[C@@H](C)[C@H]1CC[C@H]2[C@@H]3/C(=C/c4cccnc4)C(=O)C4=CC(=O)CC[C@]4(C)[C@H]3CC[C@]12C)C(C)C,64.6%
7,O=C(/C=C/c1cccc(Cl)c1)c1ccc(O)c(CN2CCN(c3cc4c(cc3F)c(=O)c(C(=O)O)cn4C3CC3)CC2)c1,27.3%
8,O=C(Oc1ccccc1)c1ccccc1Cl,76.4%
9,CCc1nc2cc(/C=C/C(=O)NO)c(F)cc2c(=O)n1CCc1ccccc1,-8.55% (active)
10,Nc1cccc(-c2nc3sccn3c2-c2ccnc(NCCCNS(=O)(=O)c3cccc4ccccc34)n2)c1,7% (active)
11,CC[C@@H](C(=O)[C@@H](C)[C@@H](O)[C@H](C)[C@@H]1O[C@@H]([C@@H](CC)C(=O)ONC(=O)c2ccccc2O)CC[C@@H]1C)C1O[C@]2(C=CC(=O)[C@]3(CC[C@@](C)([C@H]4CC[C@](O)(CC)[C@H](C)O4)O3)O2)[C@H](C)C[C@@H]1C (some centres not stated),-45.7% (active)
12,COc1cccc(-c2nnc(COc3ccc(-c4nc5ccccc5[nH]4)cc3OC)o2)c1,103%
